# HCV inhibitor: HCV inhibition | Huh7.5.1 HCVcc-Cre infection, luciferase reporter, 44 h | Potency, µM (doses to about 41.8 µM), for the others: at the top dose activity change, negative = inhibition, hits mostly inhibitors | 340,000 tested, 3.4% active | AID 651820; also: potency is read from the fitted curve at half-maximal effect
#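 Infectious HCVcc-Cre (~0.5 moi) was added to cells just after compound, with cells seeded 4 h earlier at 1,000 per well. Luciferase activity after 44 h culture reported infection; substrate was incubated 15 min at room temperature before reading.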
# HCMV antiviral: inhibitors of human cytomegalovirus. HFF cells, HCMV-luciferase reporter, 72 h; hits give low values. AID 1259415. 410,000 tested, 4.5% active. activity change, negative = inhibition, % at 57.5 µM; in the data active = activity change below about -60%; inconclusive = no clear call, values can overlap the other calls; inactive = above about -39%
#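 Two-dose cell screen: HFF monolayers treated with compounds and infected with luciferase-expressing HCMV at 1 PFU/cell, 72 h at 37C, then lysed for luciferase measurement.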
# Pf growth 96h: P. falciparum growth inhibition at 96 hour, primary screen for plastid delayed-death inhibitors | P. falciparum luciferase reporter growth, 96 h | AID 504834 | 320,000 tested, 6.9% active | Potency, µM (highest dose often 28.7 µM), for the others: at the top dose activity change, negative = inhibition, usual class: inhibitors; also: potency is read from the fitted curve at half-maximal effect
#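 P. falciparum expressing integrated firefly luciferase, in erythrocytes at 2% hematocrit, 0.05% parasitemia, incubated with compounds 96 h at 37 C, 5% CO2. Growth inhibition read as loss of luminescence; two-generation exposure targets delayed-death apicoplast inhibitors.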
# Pf growth 48h: inhibits P. falciparum growth in the first generation, 48 h | P. falciparum luciferase growth in erythrocytes, 48 h | 310,000 tested, 5.9% active | AID 504832 | Potency, µM (highest dose often 28.7 µM), for inactives: at the top dose activity change, negative = inhibition, hits mostly inhibitors; also: potency is read from the fitted curve at half-maximal effect
#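 First compound was added to culture medium, then infected red cells at 0.1% parasitemia and 2% hematocrit (final). After incubation at 37 C under 5% CO2, luciferase detection reagent was dispensed and light output recorded.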
# * hit, by the source's call; ? = inconclusive; . = not tested or not shown; [ ] = dose if it differs, or a comment. Shown are actives, neighbours in structure and some others; about 13% of the full set was active somewhere. Unless noted, calls follow the shape of the dose curve; as a rule, active = well fitted inhibition curve with a large enough effect; inconclusive = small, poorly fitted or top-dose-only effect, or another doubt; inactive = no such curve, though single readings can be large or run the other way. % is scaled to controls: 0 for no effect and ±100 for the full control effect.
SMILES,HCV inhibitor,HCMV antiviral,Pf growth 96h,Pf growth 48h
COc1ccc(OCCCC(=O)Nc2ccc(S(=O)(=O)N3CCOCC3)cc2)cc1,?,-0.9,?,?
CCN(CC)S(=O)(=O)c1cccc(-c2nnc(SCc3nc4ccccc4s3)o2)c1,7.08µM*,-7.0,?,.
CCc1ccc(N(CC(=O)Nc2ccc(NC(C)=O)cc2)S(=O)(=O)c2ccccc2)cc1,-20.6%,-61.1*,?,13.1µM*
COc1ccc(/C=C2\SC(=O)N(CC(=O)Nc3ccccc3O)C2=O)cc1OC,-16.2%,95.1,4.8%,?
O=C(NCCc1ccccc1)c1ccc2c(c1)N(Cc1ccccc1Cl)C(=O)c1ccccc1S2,.,-1.0,.,.
COc1cc(O)c(CC=C(C)C)c(O)c1C(=O)CCc1ccc(O)cc1,0.708µM*,-15.0,-10.7%,9.28µM*
O=C(C1CC1)N1CCC(c2nc(-c3ccc(S(=O)(=O)NCC4CCCO4)cc3)no2)CC1 (stereo unspecified),?,-96.5*,-17.6%,9.28µM*
O=C1NC[C@@H](Cc2cccc3ccccc23)N(CC2(c3ccccc3)CC2)C1=O,?,18.3,13.1µM*,11.7µM*
COc1cc(-c2cnc3c(NC=O)cc(-c4cccc(C(F)(F)F)c4)cn23)cc(OC)c1OC,.,-67.2*,.,.
Cc1ccc2c(c1)NC(=O)C(CC(=O)Nc1ccccc1Cl)O2 (stereo unspecified),.,-8.8,.,.
Cc1ccc(CSc2ncc(Cl)c(C(=O)NCCc3ccc(S(N)(=O)=O)cc3)n2)cc1,.,-24.4,.,.
Cc1ccc2c(c1)N(C(=O)N1CCC(C(=O)NCc3ccco3)CC1)CC(C)O2 (stereo unspecified),.,-0.9,.,.
CCCOc1ccc(C2=NC(c3ccc(F)cc3)=Nc3ccc(OC)cc3N2)cc1,.,30.5,.,.
COCCn1c(C)cc(C(=O)CSc2nc3ccccc3c(=O)n2Cc2ccco2)c1C,?,-69.5*,-3.8%,33.6%
Cc1ccc(NC(=O)CSc2nc3nc(C)cc(C)c3c(=O)[nH]2)cc1,2.8%,-28.9,2.33µM*,27.5%
CCOc1ccc(C(=O)Nc2cc3c(cc2N2CCCC2)n(CC)c(=O)n3CC)cc1OCC,?,-0.6,11.7µM*,?
Cc1ccc(C(=O)C[n+]2cccc3cc(C)ccc32)cc1,-16.4%,-32.4,101.1%,?
COc1ccc(-c2csc(C(O)c3ccc(F)cc3)n2)cn1 (stereo unspecified),.,-3.4,.,.
Cc1cc(O)c2c(CN3CCN(Cc4ccccc4)CC3)cc(=O)oc2c1,?,3.1,8.28µM*,?
COc1ccccc1CNC(=O)CCC(=O)N1CC2CCCN2c2ccccc21 (stereo unspecified),.,-21.9,.,.
COc1ccc(OC)c(NC(=O)CN(C)S(=O)(=O)c2ccc3[nH]c4c(c3c2)CCCC4)c1,.,-15.2,.,.
Cc1n[nH]c(C)c1S(=O)(=O)N1CCc2ccccc2C1,9.8%,2.3,10.4µM*,-18.5%
S=c1nc(C2CCCCC2)[nH]c2ccccc12,14.4%,-7.3,2.33µM*,-13.0%
Cc1cc(C)cc(Oc2ccc(N)cc2)c1,2µM*,32.4,11.7µM*,26.6%
CCC(C)(C)NC(=O)C1CCN(S(=O)(=O)c2c(C)noc2/C=C/c2ccc(C)cc2)CC1,.,-3.2,.,.
SMILES,HCV inhibitor,HCMV antiviral,Pf growth 96h,Pf growth 48h
O=c1cc(CN2CCN(Cc3ccccc3)CC2)c2cc(O)ccc2o1,-16.8%,?,?,-23.6%
CN(C)S(=O)(=O)N(CC(=O)NCCSCc1cccc(Cl)c1)c1ccccc1,.,-3.8,.,.
CC(=O)NCCC(=O)Nc1cc(S(=O)(=O)N2CCCCC2)ccc1N1CCCCC1,-0.7%,-23.1,1.17µM*,1.17µM*
CCOC(=O)c1cc(S(=O)(=O)NCc2ccc(Cl)cc2)[nH]n1,.,-16.0,.,.
Cc1ccc(C)c(NC(=O)CN(C)S(=O)(=O)c2ccc3c(c2)CCC(=O)N3)c1,.,11.8,.,.
CCOC(=O)c1[nH]nc(-c2c(O)cc(C)cc2O)c1-c1csc(C)n1,10.1%,-22.1,-11.7%,.
CCOc1ccccc1NC(=O)NC1Cc2ccccc2C1,-6.3%,.,8.28µM*,?
CCNC(=O)C1(C)CCCN(C(=O)CCc2cccs2)C1 (stereo unspecified),.,24.3,.,.
COC(=O)COc1ccc(/C=N/NC(=O)CN(c2ccccc2OC)S(=O)(=O)c2ccccc2)cc1,?,-99.8*,?,-21.7%
CCOc1ccc(-n2c(SCC(=O)Nc3cccc(Cl)c3)nc3c(oc4ccccc43)c2=O)cc1,.,23.4,.,.
COc1ccc(S(=O)(=O)N2CCCCC2)cc1NC(=O)c1c(F)cccc1Cl,?,44.3,2.94µM*,8.28µM*
COc1ccccc1C(=O)N/C(=C\c1ccccc1)C(=O)NC(Cc1ccccc1)C(=O)O (stereo unspecified),-0.6%,4.3,47.0%,-6.8%
CC(C)Oc1cccc(C(=O)C2CCCN(C(=O)c3cncs3)C2)c1 (stereo unspecified),12.7%,?,?,3.0%
COc1ccc(C)cc1-n1c(SCC(=O)Nc2cc(C)on2)nc2ccccc2c1=O,-28.5%,-22.6,?,0.0%
COC(=O)[C@]12CCCCC=C1N(Cc1ccccc1)C(=O)[C@H](CC(=O)NCc1cccs1)C2,.,-65.6*,.,.
O=C(C1=NNCC1c1ccccc1)C1CO1 (stereo unspecified),11.1%,-68.9*,?,-25.7%
OC(COc1ccc(OCC(O)CN2CCCCCC2)cc1)CN1CCCCCC1 (stereo unspecified),7.08µM*,.,36.6%,?
CCc1cc(C(=O)Nc2nc(-c3ccccn3)cs2)sc1C,?,-37.7,?,4.15µM*
CCOC(=O)[C@]12CCCC=C1N(CCC1=CCCCC1)C(=O)[C@H](CC(=O)NCc1ccc(OC)c(OC)c1)C2,.,76.5,.,.
CC1(c2ccccc2)CC(C)(C)N2C(=O)C3(C(C#N)=C(N)Oc4cc(O)ccc43)c3cccc1c32 (stereo unspecified),.,30.9,?,.
CC1=C(c2ccc(C)c(C)c2)S(=O)(=O)N(Cc2ccc(C(=O)NCc3cccc(C)c3)cc2)C1=O,.,-3.4,.,.
NC1=NC2(CCCCC2)N=C(Nc2ccc(F)cc2F)N1,2.6%,27.5,3.7µM*,?
COc1cccc(CC(=O)Nc2nc(-c3cccnc3)cs2)c1,-7.8%,-62.0*,?,-21.2%
COc1ccccc1C(=O)Nc1ccc2[nH]ncc2c1,5.1%,18.4,7.38µM*,5.2%
COc1ccc(OC)c(C2c3c(-c4ccc(Br)cc4)n[nH]c3C(=O)N2c2ccc(Cl)cc2)c1 (stereo unspecified),.,-104.9*,.,.
COc1ccc(-c2onc(C)c2-c2ccccc2)c(O)c1,?,-15.1,-20.9%,.

# Bioassay records (PubChem BioAssay)
